# Assay results taken from the supplement of paper PMC6555819.
# Tests used:
# Test in all cases: PBM binding z-score (relative to random genomic background probes); higher = stronger binding; sequences stand for … in GC…GCGATTGACAGCGTAGAATGAAGG
# [1] = test system: RARb homodimer (NR concentration 270 nM)
# In short: (§1)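 Probes were double-stranded and carried 34-nt variable regions with direct-repeat seeds, single-nucleotide variants, half-site ablations and random human genomic background sequences, printed on custom Agilent 4×180K protein-binding microarrays. Arrays were incubated 1 h with ligand-free nuclear receptor dimers in PBS pH 7.4, 2% milk, 0.02% Triton X-100, 1 mM DTT, 0.2 mg/mL BSA and 0.4 mg/ml salmon testes DNA. Antibodies against each partner (one per run) detected binding, and scanned fluorescence was regression-normalized. Binding z-scores use the random background probes as reference.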
# [2] = test system: RARg:RXRa (NR concentration 270 nM, RXRa partner concentration 90 nM)
# In short: as §1
# [3] = test system: RARg homodimer (NR concentration 270 nM)
# In short: as §1
# [4] = test system: RXRa DBDmut IVT, anti-RXR (DBD mutation: RXRa K156A/R161A, NR concentration 90 nM)
# In short: as §1
# [5] = test system: RXRa homodimer (NR concentration 180 nM)
# In short: as §1
# [6] = test system: THRa:RXRa (NR concentration 90 nM, RXRa partner concentration 90 nM)
# In short: as §1
# [7] = test system: THRa homodimer (NR concentration 90 nM)
# In short: as §1
# [8] = test system: VDR homodimer (NR concentration 270 nM)
# In short: as §1
Sequence,PBM binding z-score [1],PBM binding z-score [2],PBM binding z-score [3],PBM binding z-score [4],PBM binding z-score [5],PBM binding z-score [6],PBM binding z-score [7],PBM binding z-score [8]
TTACCAAGATGAAGGTCGTTGATCCCTCTGTAGA,0.806,0.203,0.0937,0.4,0.993,0.726,-0.149,0.756
TCTAGTTGGTCACGGAGGTCACAGACGACGGGTA,4.64,4.79,4.98,1.02,5.24,3.72,2.35,2.78
ATCGCTAGGTAACAAGTTCAGTGAAAGAGAGGAC,1.42,1.07,0.968,0.533,0.504,1.08,0.174,2.02
TCGAGTAGGTTTGTCGGGGCATTCAGCCAACATA,0.429,-0.206,-0.592,0.805,-0.149,0.462,0.392,0.461
CGAACTAGGACATTGACAGGACAGTGAATAGTAA,0.469,0.496,0.642,0.451,-0.322,0.858,0.623,0.546
ACTAGCAGGCCAAGGGTCAGTCAAGATTAGTCCG,3.52,3.02,2.76,0.119,2.52,1.75,-0.147,0.29
CCTACTGGGCCATCGGGTCATTGATATCAACGTT,2.25,2.25,1.72,-0.759,1.89,2.86,1.94,1.68
AATACAGGGTCACTACGCCAGAGTAGGTACGAAT,3.19,5.26,4.83,3.03,5.7,3.5,1.33,3.21
TCTCGGAGGACACGAAAGGTCAGAGATCGACATC,4.63,5.05,5.73,1.17,4.6,3.87,1.53,1.12
TCGATTAGTTGAAGGGCAACCGACGAGTCCGTTT,1.04,0.11,0.294,1.01,0.397,-0.146,-0.591,0.943
GATATAGGGTCAAGGCCAGAGTACGCGTATTGAT,3.71,5.6,5.13,2.83,5.81,3.96,2.03,2.59
CCGACCGGGGCAGAAAGGTTACCATACCATCCGG,2.41,2.1,1.87,-0.807,1.89,1.53,-0.148,0.0914
CGTCCAAGGTCCGCAGGTCAGTGAAAGCGACGTG,2.24,1.06,1.49,0.0611,0.267,1.04,0.0358,-0.00185
CCTCGGAGGACAGAAGATCAGAGCTGTCCGCTTT,-0.501,-0.0315,0.0841,-0.174,-0.41,-0.0672,-0.73,-0.8
ACTAATAGTTGAGACGAGGGCAACCGATAGGTTG,1.37,0.936,1.15,0.345,0.834,3.43,0.12,0.709
AATACAGGGTCATCGTCGGCCAGAGTACGCACAG,3.96,5.6,5.02,3.4,6.37,4.1,1.64,3.57
GGTACGAGGGCAAGTTGATAGCAGAGTTTGATGG,1.72,1.74,2.47,2.31,0.941,1.39,0.219,2.1
AGAATGAGGTTATTAAGATCAGGGGATTGCGGTC,0.919,1.03,0.573,1.97,1.49,2,0.811,1.35
TATACAGGGTCAAAGGCTAGAGTACGAATGTCGA,3.57,5.5,5.45,2.73,6.82,3.44,1.01,3.25
GCGATTGGGGCAAAGCAGGTTACCATAAGGTTGG,1.1,0.454,0.635,0.0691,0.619,3.01,0.281,0.0482
ATGTGTAGGTTAGCTGGGGTCATTCAGACTAGGC,3.72,4.37,3.19,2.08,5.51,5.15,3.53,5.92
CGAACGAGGGCATGAGTTGACAGCAAATGCCGAT,0.912,1.52,1.6,2.28,0.957,1.45,-0.266,1.65
CCTAGATGGTCAAGGTCACACACGCTATAGGTAC,4.55,4.69,4.96,2.04,4.74,4.1,3.84,3.61
CAAACTAGGTCACCGGAAGGTCAATGTCCGCATG,5.62,8.18,7.34,2.27,5.58,4.36,2.94,3.01
TATAGCAGGCCAGAGGGTCACTCAAGAGGTACGG,2.58,2.61,2.09,-1,2.67,1.76,-0.288,0.651
GTACTAAGGTGAATAGGTCGTTGATGAGTAGGCG,2.3,3.3,1.84,0.451,2.22,3.11,1.66,0.722
CGTCAAAGTTCAACTAAGGTAACGCAAAGCACGC,4.28,5.94,6.37,4.62,4.92,5.48,2.13,3.54
GATACAAGGTCAAGGCCAGAGTACGCGTATTGAT,4.63,5.82,6.11,2.63,5.5,3.88,2.35,2.41
